Assays:
Conditions in all cases: concentration: 1 μM, replicates: in singlicate; n = 1
WNK1 = test system: WNK1
WNK2 = test system: WNK2
WNK3 = test system: WNK3
WNK4 = test system: WNK4
YANK1 = test system: T1, YANK1
T1 construct: gene STK32A

YANK2 = test system: T2, YANK2
T2 construct: gene STK32B

YANK3 = test system: T3, YANK3
T3 construct: gene STK32C

YES = test system: T4, YES
T4 construct: gene YES1

YSK1 = test system: T5, YSK1
T5 construct: gene STK25

YSK4 = test system: T6, YSK4
T6 construct: gene MAP3K19
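Also: KINOMEscan kinase panel screen.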

SMILES | %Inh (WNK1) | %Inh (WNK2) | %Inh (WNK3) | %Inh (WNK4) | %Inh (YANK1) | %Inh (YANK2) | %Inh (YANK3) | %Inh (YES) | %Inh (YSK1) | %Inh (YSK4)
COC(=O)Nc1nc2cc(Oc3ccc(NC(=O)Nc4cccc(SC)c4)cc3)ccc2[nH]1.Cl [GW697999] | 0% | 3% | 29% | 27% | 14% | 0% | 0% | 29% | 3% | 85%
Cl.N#CCc1ccc(Nc2nccc(Nc3ccc(Oc4ccccc4)cc3)n2)cc1 [GW639905] | 15% | 0% | 28% | 6% | 3% | 0% | 10% | 74% | 0% | 41%
Cl.Cl.NC(CNC(=O)c1cc(Br)c(-c2ccnc3[nH]ccc23)s1)c1ccccc1 (centres unmarked) [GSK1322949] | 1% | 0% | 24% | 20% | 22% | 0% | 0% | 2% | 28% | 94.8%
Cc1ccc(O)cc1Nc1ccnc2cc(-c3ccc(CN4CCCCC4)o3)ccc12 [GW557777] | 0% | 0% | 0% | 0% | 10% | 0% | 0% | 99.8% | 0% | 13%
O=C(Nc1n[nH]c2cc(-c3cccs3)ccc12)C1CC1 [SB-731284] | 40% | 0% | 0% | 0% | 19% | 0% | 0% | 0% | 0% | 94%
CN(c1ccc2c(c1)nc(NCc1ccccc1)n2C)c1ccnc(Nc2ccc(CS(C)(=O)=O)cc2)n1.Cl [GW811603] | 0% | 2% | 11% | 0% | 0% | 0% | 0% | 0% | 0% | 97.3%
COc1ccc(NC(=O)c2ccoc2)cc1-c1ccc(C(=O)NCC2CC2)cc1 [GW810437] | 9% | 0% | 12% | 0% | 0% | 13% | 12% | 0% | 0% | 34%
CS(=O)(=O)c1cccc(CNc2nc(Nc3ccc4c(c3)CCC(=O)N4)ncc2C(F)(F)F)c1 | 0% | 0% | 0% | 0% | 0% | 0% | 0% | 0% | 0% | 99%
CN(c1ccc(F)c(NC(=O)c2cccc(OC(C)(C)C#N)c2Cl)c1)c1ccc2nc(NC(=O)C3CC3)sc2n1 | 0% | 19% | 0% | 0% | 0% | 0% | 0% | 91.4% | 0% | 20%
O=C(Nc1n[nH]c2nc(-c3ccccc3)ccc12)C1CC1 [SB-708999] | 15% | 37% | 36% | 60% | 0% | 0% | 28% | 1% | 0% | 93.9%
O=C(O)C(F)(F)F.O=c1[nH]ccc2nc(N[C@@H]3CCNC3)nc(Nc3cc(Cl)cc(Cl)c3)c12 [GSK2188764] | 8% | 26% | 30% | 0% | 40% | 0% | 9% | 12% | 82% | 99.7%
c1ccc(Oc2ccc(Nc3ccnc4cc(-c5ccc(CN6CCCCC6)o5)ccc34)cc2)nc1 [GW567143] | 2% | 39% | 24% | 25% | 0% | 0% | 17% | 51% | 0% | 32%
O=C(Nc1n[nH]c2nc(-c3cccc(O)c3)ccc12)C1CC1 [SB-711805] | 28% | 26% | 0% | 63% | 4% | 0% | 0% | 0% | 0% | 90.9%
CC(C)c1nc(-c2ccc(F)c(NS(=O)(=O)c3c(F)cccc3F)c2)c(-c2ccnc(Nc3ccc(N4CCOCC4)nc3)n2)s1 [GSK1804250] | 7% | 0% | 0% | 31% | 42% | 71% | 15% | 99.2% | 32% | 40%
CN1CCN(Cc2ccc(NC(=O)Nc3ccc(N(C)c4ccnc(Nc5ccc(CS(C)(=O)=O)cc5)n4)cc3)cc2)CC1.Cl [GW827654] | 36% | 45% | 42% | 0% | 19% | 0% | 6% | 0% | 7% | 100%
COc1ccc(C2=C(Nc3cccc(O)c3)C(=O)NC2=O)cc1 [SB-390766] | 16% | 99.7% | 34% | 87% | 0% | 0% | 17% | 0% | 0% | 44%
Cn1cc(-c2ccc3c(c2)CCN3C(=O)Cc2cc(F)cc(C(F)(F)F)c2)c2c(N)ncnc21 [GSK2635225] | 8% | 10% | 30% | 13% | 19% | 0% | 0% | 13% | 22% | 88%

Source: publication PMC5540273 (PLoS ONE, 2017)
